# ChEMBL document CHEMBL3988442, “University of Dundee, Small-Polar-MMV Screening Library” (2021)
# The campaign covered roughly 48,000 compounds. About 13,000 (27%) showed an effect of 50% or more. This is one part of the list.
# System: Wolbachia pipientis
# Assay: Anti-Wolbachia Cell-Based Screen
# Type: functional
# Parameters: scale not given: in the data most compounds retested in dose-response had high values
# Details: 5 µM
row,SMILES,Percent Effect [%]
1,Cc1nnc(CN2CCN(Cc3nccn3C)CC2)n1C,-10.76
2,Cc1ncc(-c2ccccn2)c(CCNC(=O)C2CCCC2)n1,121.3
3,CNc1ccc(CC2CCCN(C(=O)c3scnc3C)C2)nn1 (stereo unspecified),109.5
4,COc1ccc(CNC(=O)N2CCOCC2C2CC2)cc1C (stereo unspecified),12.32
5,CC(O)C(=O)N1CCN(c2ccccc2Cl)C(=O)C1 (stereo unspecified),-6.675
6,CNc1nc2c(c(C(=O)N3CCCC3)n1)CN(C(=O)CCSC)CC2,109.5
7,C[C@H]1CN(c2ccccn2)C[C@@]12CCN(c1cccnc1)C2=O.O=C(O)C(F)(F)F.O=C(O)C(F)(F)F,96.67
8,CC(C)c1nc(C2CCCN(C(=O)CN(C)S(C)(=O)=O)C2)no1 (stereo unspecified),-21.51
9,COc1ccc(-c2nnc([C@H]3CCN(CC4CC4)C3)o2)cc1,1.558
10,CS(=O)(=O)N1CC(c2ccnc(Nc3ccccn3)n2)C1,102.3
11,CN1CC2(CCCN(c3cc(N4CCCCC4)ncn3)C2)OC1=O (stereo unspecified),-3.477
12,COCCN1CCCC(C)(c2cc(O)[nH]n2)C1 (stereo unspecified),85
13,Cc1cnn(CC2CCCCN2C(=O)c2ccc(N(C)C)nc2)c1 (stereo unspecified),89.91
14,Cc1nc(CN2CCCC(NCc3c(C)nc4sccn34)C2)no1 (stereo unspecified),-4.535
15,CSCC(=O)N1CCCC1c1noc(C2CC2)n1 (stereo unspecified),7.079
16,O[C@@H]1C[C@H]2CN(Cc3ccsc3)[C@@H](Cc3ccccc3)CN2C1,108.5
17,N#Cc1ccc(OC2CCN(C(=O)c3ccc(Br)o3)CC2)nc1,22.17
18,c1ccc(CN2CCC(CCNc3ncnc4c3CCNCC4)C2)cc1 (stereo unspecified),82.99
19,CC(=O)N1CCCC2(CCN(c3nncs3)C2)C1 (stereo unspecified),-12.49
20,Cn1ccnc1CN1CCc2onc(COCC3CC3)c2C1.O=C(O)C(F)(F)F,94.95
21,O=C(c1ccccc1-c1nc[nH]n1)N1CCOC(C(F)(F)F)C1 (stereo unspecified),-3.819
22,CC(C)n1ncc2c1NC(=O)CC21C(=O)Nc2c(Cl)cc(Cl)cc21 (stereo unspecified),-10.03
23,O=C(NC1CC1)c1ccnc(N2CCOC(c3ccc(Cl)c(Cl)c3)C2)c1 (stereo unspecified),-23.24

row,SMILES,Percent Effect [%]
1,O=C(c1ccnnc1)N1C[C@H]2CCC[C@@H](OCc3cccnc3)[C@@H]2C1,-7.774
2,CN(CCNS(C)(=O)=O)CC(c1cccs1)N1CCOCC1 (stereo unspecified),-6.912
3,Cn1cc(CNCCn2cccn2)c(-c2cccnc2)n1,3.416
4,O=C(CCCc1cn[nH]c1)N1C[C@@H](CN2CCCC2)C[C@H](CO)C1,-0.9744
5,Cc1ccc(CNC(=O)Nc2cc(C(F)(F)F)c[nH]c2=O)cn1,3.357
6,CCn1cnnc1CNC(=O)NC(C)c1cccs1 (stereo unspecified),5.383
7,COc1ccc(-c2noc(C(=O)NCCN3CCCCC3)n2)cc1OC,-3.645
8,O=C(Nc1ccc(Cl)cn1)C1CCCN(CCc2ccccn2)C1 (stereo unspecified),0.2896
9,CC(C)(C)c1nnc(NCc2ccc(F)cc2)o1,-7.164
10,Cn1cccc1CNCc1nnc2n1CCCC2C(F)(F)F (stereo unspecified),-16.29
11,O=C(O)C(F)(F)F.O=C(c1nc2c(o1)CN(CC1CC1)C2)N1CCCC1,-4.032
12,COc1cc(OC)cc(-c2noc(CN)n2)c1,-5.186
13,Cc1nc(N2CCCC2)nc2c1CCN(C(=O)C1CCCC1)CC2,4.07
14,Cn1ncc(N2CCN(Cc3ccc(S(C)(=O)=O)cc3)CC2)cc1=O,-9.751
15,COCCN(Cc1ccccn1)C(=O)Nc1cccnc1N1CCCC1,-3.62
16,O=S(=O)(c1ccc(F)cc1)N1CCCCC1c1cc[nH]n1 (stereo unspecified),93.21
17,CC(c1ccc(Cl)cc1)N1CCN(CCCS(C)(=O)=O)CC1 (stereo unspecified),-1.134
18,Cc1nc(C2CCCN2CC(=O)Nc2c(C)nn(C)c2C)no1 (stereo unspecified),-17.15
19,Cc1cccc(OCCCNC(=O)Cn2ccc(C)cc2=O)c1,90.13
20,CC(=O)N1CCC(c2nn(C)c(=O)n2-c2ccccc2)CC1,-1.019
21,COc1ccc(F)cc1C(=O)N1CCn2c(nnc2C(F)(F)F)C1,-12.82
22,CCC1CN(C(=O)COc2ccc(NC(C)=O)cc2)CCO1 (stereo unspecified),-18.64
23,CC(=O)Nc1ccc(CNC2COc3c2ccc(C)c3C)cc1 (stereo unspecified),-7.711

row,SMILES,Percent Effect [%]
1,Cc1nn(C)c2nc(N(Cc3ccncc3)CC3CCCO3)sc12 (stereo unspecified),-11.41
2,CC(C)CN(CCc1ccccc1)Cc1nc2c(cnn2C)c(=O)[nH]1,122.3
3,O=C(CCc1ccccc1)N1CCCC(c2n[nH]c3nccnc23)C1 (stereo unspecified),111
4,N#Cc1ccnc(N2CCN(CC(O)c3cc(F)ccc3F)CC2)c1 (stereo unspecified),-0.2819
5,CCOC1CCN(C(=O)c2cc(-c3ccc(Cl)cc3)on2)CC1,-1.009
6,CN1CCC(c2cc(CCO)ncn2)C1 (stereo unspecified),105.5
7,COc1coc(CN2CCCC(CCc3ccccc3C)C2)cc1=O (stereo unspecified),-0.7566
8,CN1CCCC1CNC(=O)CCCOc1ccc(F)cc1 (stereo unspecified),-3.981
9,CC(C)N(C)[C@@H]1CCN(Cc2nccs2)[C@H]1Cc1ccncc1.O=C(O)C(F)(F)F.O=C(O)C(F)(F)F.O=C(O)C(F)(F)F,-17.48
10,CCc1cnc(C)nc1NCCSc1nnc(C)n1CC,-6.357
11,COCC1CN(Cc2ccsc2)Cc2nn(C)cc21.O=C(O)C(F)(F)F (stereo unspecified),2.999
12,O=C(NCCCNc1ccc(C(F)(F)F)cn1)c1ccc(F)cc1F,139.7
13,CN1CCC2(C=C(C(=O)N3CCCC3)c3ccccc32)CC1.O=C(O)C(F)(F)F,-7.584
14,O=c1c2sccc2ncn1Cc1cc(C2CC2)[nH]n1,88.09
15,O=C(CCNC(=O)c1ccccc1N1CCOCC1)NC1CCCC1,3.858
16,Cc1nc(C2CCCN(C(=O)c3cccc4c3OCO4)C2)no1 (stereo unspecified),12.92
17,CC(=O)NCCCSC1CCCN(c2ccccc2F)C1=O (stereo unspecified),-23.33
18,CS(=O)(=O)N1Cc2ccccc2CC2(CCN(Cc3ccncc3)C2)C1 (stereo unspecified),115
19,CSc1ccc(CNC2CCN(CCc3ccncc3)CC2)cc1,-23.46
20,CCN(CC)C(=O)c1cc(C2CCCN2C)ccn1.O=CO (stereo unspecified),-4.853
21,COC(=O)N1CCN(CCCc2nnnn2-c2ccccc2)CC1,-41.56
22,CC(C)NC(=O)Cn1cc(-c2ccccc2)cn1,1.398
23,c1cc(C2CCN(Cc3nc(C4CC4)no3)CC2)[nH]n1,45.49

row,SMILES,Percent Effect [%]
1,Cc1ccccc1C1(CNc2nnc(C)c(C)c2C#N)CCOCC1,10.33
2,CCOc1cccc(CN2CCCn3nc(CNS(C)(=O)=O)cc3C2)c1,-2.285
3,O=C(NCCCO)Nc1cccc(C[S+]([O-])Cc2ccccc2)c1 (stereo unspecified),-4.621
4,CC(NC(=O)NCCCN(C)C)c1ccc2c(c1)CCC(=O)N2 (stereo unspecified),1.464
5,Cc1cc(NC(=O)c2ccc(N3CCOCC3)cc2)[nH]n1,-12.35
6,Cc1nc(CN2CCCC2c2nc(C(C)C)no2)cs1 (stereo unspecified),-7.461
7,CCn1cc(C(=O)NCc2cccnc2N(C)Cc2ccccc2)cn1,2.697
8,COC(=O)c1sc(C(NC(=O)c2ccccc2)C2CC2)nc1C (stereo unspecified),-18.8
9,CCC(C)(CC(=O)OC)NC(=O)c1ccc(C(C)=O)cc1 (stereo unspecified),5.798
10,Cc1cc(N2CCc3c(ncn3C)C2)nc(N)n1,-0.5866
11,CSc1nnc(CNC(=O)Nc2ccccc2Br)n1C,152.8
12,Cc1ncsc1CCN(C)C(=O)c1c(O)cccc1O,-0.9599
13,O=C(c1cccnc1Oc1ccc(Cl)cc1)N1CC[C@@H](O)C1,158.3
14,O=C(CCc1ccccc1)N1C[C@@H]2CN(Cc3ccoc3)CCO[C@@H]2C1.O=C(O)C(F)(F)F,22.25
15,Cc1cccc(CN2CCc3ncnc(NC4CCC4)c3CC2)n1.O=C(O)C(F)(F)F.O=C(O)C(F)(F)F,78.48
16,CN(CC1CCCC1)C(=O)c1cn(C)nc1-c1cccnc1,-17.59
17,CC(C#N)CN(C)C(=O)CCNC(=O)OCC(F)(F)F (stereo unspecified),112.9
18,CNC(=O)N1CCC2(CC1)c1ncc(C)n1CCN2C.O=C(O)C(F)(F)F.O=C(O)C(F)(F)F,93.19
19,NC(=O)CCN(C(=O)c1cccc2c1OCO2)c1ccccc1,16.64
20,COc1ccc2nnc(CCCC(=O)NCc3cccn3C)n2n1,11.78
21,CN1CCc2nc3cc(C(=O)NCc4cccs4)ccc3c(=O)n2CC1,76.54
22,Cc1cnc(N2Cc3nccn3CC(Cn3ncccc3=O)C2)nc1.O=C(O)C(F)(F)F (stereo unspecified),104.6
